# HT1080-NT tox: kills 2HG-producing HT-1080-NT fibrosarcoma cells. HT-1080-NT fibrosarcoma viability, CellTiter-Glo ATP luminescence, 48 h. Potency, µM (highest dose often 46.1 µM), for the others: at the highest dose activity, negative = less viability, most hits filed as cytotoxic. hit rate 1.6% among 360,000;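 also: NT is the 2HG producing partner of a matched IDH1 knockdown line; potency is read from the fitted curve at half-maximal effect; 0% = DMSO-treated cells and -100% = media-only wells without cells; nearly all actives have a fitted effect of over 55% in size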
#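 HT-1080-NT fibrosarcoma cells (2HG-overproducing), 750 cells/well in RPMI with 5% FBS, dosed after 2 h and incubated 48 h at 37C. CellTiter-Glo luminescence normalized to DMSO and no-cell wells; concentration-response curves fitted and classed.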
# HT1080 IDH1KD tx: HT-1080 IDH1 knockdown cell toxicity (counter line) | HT-1080 IDH1 knockdown viability, ATP luminescence, 48 h | Potency, µM (highest dose often 46.1 µM), for inactives: at the top dose activity, negative = toxicity, actives largely listed as cytotoxic | hit rate 2% among 360,000 | AID 686971;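 also: potency is read from the fitted curve at half-maximal effect; 0% = DMSO wells and -100% = cell-free medium wells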
#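 Luminescent ATP read-out (CellTiter-Glo, 10 min at room temperature) after 48 h compound exposure at 37 °C gave viability of IDH1-knockdown HT-1080 cells. Activity was normalised to DMSO and cell-free wells, then fitted as concentration-response curves.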
# DT40 TDP1 CPT: growth inhibition of DT40 Tdp1-/-;hTDP1 cells with camptothecin (screen for TDP1 inhibitors); chicken DT40 Tdp1-/-;hTDP1 cells + 20 nM CPT, ATP luminescence, 48 h; Potency, µM (titrated, usually from 46.2 µM), for the others: at the top dose activity change, negative = growth inhibition, actives largely listed as inhibitors; hit rate 12% among 420,000; also: potency is read from the fitted curve at half-maximal effect; nearly all actives have a fitted effect of over 55% in size
#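 Chicken DT40 Tdp1-/- cells complemented with human TDP1, 400 cells/well, exposed to compounds plus 20 nM camptothecin for at least 48 h at 37 C; viability read as ATP content by CellTiter-Glo luminescence.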
# TDP1 cell noCPT: qHTS for Inhibitors of human tyrosyl-DNA phosphodiesterase 1 (TDP1): qHTS in cells in absence of CPT; DT40 Tdp1-/- hTDP1 cells, no CPT, ATP luminescence, 48 h; Potency, µM (titrated, usually from 46.2 µM), for the others: at the top dose activity change, negative = growth inhibition, most hits filed as inhibitors; hit rate 15% among 420,000; also: potency is read from the fitted curve at half-maximal effect; nearly all actives have a fitted effect of over 55% in size
#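 Chicken DT40 Tdp1-/- cells stably complemented with human TDP1 were seeded at 400 cells/well with DMSO in place of 20 nM camptothecin. After compound pinning, cells grew at least 48 hr at 37 °C; viability read by CellTiter-Glo luminescence.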
# IL1B secr inh: inflammasome signaling inhibition, IL-1 beta readout | THP-1 LPS/ATP IL-1B secretion, AlphaLISA, 16 h; active compounds read low | hit rate 4.7% among 360,000 | activity change, % at 57.5 µM; in the data active = activity change below about -50%; inconclusive = mostly about -30% to -49%
#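 Secreted IL-1B measured by AlphaLISA bead assay after 16 h compound exposure of THP-1 cells; compounds (final up to 57.5 uM) added 1 h before LPS (250 ng/mL) and ATP (1.25 mM) stimulation; lower signal means less secretion.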
# Active calls of the source: *; ? = inconclusive; / = not tested or not shown; ! = not active in a repeat; [ ] = remark or other dose. In the library only some 19% were active in any assay of this set; here they are far more common. Unless noted, calls follow the shape of the dose curve; as a rule, active = well fitted curve in the direction sought with a large enough effect; inconclusive = small, poorly fitted or top-dose-only effect, or another doubt; inactive = no such curve, though single readings can be large; an effect the other way counts as inactive or inconclusive. Unless noted, % is scaled to controls: 0 for no effect and ±100 for the full control effect.
SMILES,HT1080-NT tox,HT1080 IDH1KD tx,DT40 TDP1 CPT,TDP1 cell noCPT,IL1B secr inh
Cc1ccc(C(=S)N2CCN(Cc3ccccc3)CC2)s1,6%,-11%,?,?,?
O=C(NCCS(=O)(=O)N1CCN(c2ccccc2)CC1)C1CCCCC1,-4%,7%,-15%,-21%,-10
CCC(c1nnnn1-c1ccc2c(c1)OCCO2)N1CCN(c2ncccn2)CC1 (centres undefined),-1%,2%,?,?,-6
O=C(Nc1cc(Cl)cc(Cl)c1)c1cccc(OC(F)F)c1,-13%,-5%,18µM*,?,-95*
Cc1csc(NC(=O)c2ccccc2)n1,-23%,?,-1%,-22%,-7
CS(=O)(=O)N1CCN(c2ncnc3c2cnn3-c2ccccc2)CC1,-3%,1%,-20%,-22%,/
CSc1nc2ccc(Nc3nc(N4CCOCC4)nc(N4CCOCC4)n3)cc2s1,?,?,23µM*,16µM*,/
CCOc1ccc2nc(Cl)c(C3CC(c4ccc(OC)cc4)=NN3S(C)(=O)=O)cc2c1 (centres undefined),/,/,8.2µM*,16µM*,/
COc1ccc(N(CC(=O)NC2CCCCCC2)S(=O)(=O)c2ccc(C)cc2)cc1OC,-1%,1%,-1%,-13%,2
COc1ccc(S(=O)(=O)N2CC3CCCN3c3cc(C(F)(F)F)ccc32)cc1 (centres undefined),-13%,-10%,21µM*,?,-11
Cc1cnc(C(=O)OCC(=O)N2CCN(S(=O)(=O)c3ccc(Cl)cc3)CC2)cn1,-1%,14%,-5%,-8%,15
Cc1ccc(S(=O)(=O)N2CCOCC2)cc1NC(=O)CN1CCC(Cc2ccccc2)CC1,-23%,-8%,?,8.2µM*,-23
CCCCNc1c(-c2ccc(SC3CCCCC3)c(OC)c2)nc2ccc(Cl)cn12,-2%,-8%,?,16µM*,-19
Cc1ccc(S(=O)(=O)N2C[C@@H]3[C@H]4CC[C@H](C4)[C@@H]3[C@@H](C)[C@H]2c2ccco2)cc1,-11%,-19%,15µM*,15µM*,45
CC(=O)Nc1ccc(C2=CC(=O)CC(C)(C)C2)cc1,0%,7%,?,-26%,-15
CCC(C)(C)NC(=O)c1cc(S(=O)(=O)N2CCc3ccccc32)cn1C,-3%,-3%,21µM*,15µM*,21
CCc1nc2ccc(C(=O)NCCc3c[nH]c4ccccc34)cn2c1N(C=O)CCC(C)C,?,-30%,21µM*,16µM*,?
CS(=O)(=O)Nc1cccc(-c2cnc3ccccc3n2)c1,0%,-2%,-6%,21µM*,-14
Cc1cc(C)cc(Oc2nc3c(C)cccn3c(=O)c2/C=C(\C#N)c2nc3ccccc3[nH]2)c1,/,/,3%,-25%,/
C=CCn1cc(C(=O)NCc2ccco2)c(=O)c2cc(S(=O)(=O)N3CCCCCC3)ccc21,?,?,21µM*,?,?
Cc1ccc(NC(=O)CSc2ccccc2)cc1S(=O)(=O)N1CCOCC1,11%,0%,?,?,-1
Cn1cc([N+](=O)[O-])c(C(=O)Nc2ccc(-c3nc4ccccc4o3)cc2)n1,?,?,-5%,-12%,-86*
O=C(CCn1c(=O)c2cccn2c2ccccc21)Nc1ccc(F)cc1,?,?,?,12µM*!,46
CCOC(=O)CC1C(=O)NCCN1C(=O)c1cccc(OC)c1 (centres undefined),3%,0%,16%,-3%,4
COc1ccc(C=C2SC(=S)N(CCCN3CCOCC3)C2=O)c(OC)c1,7%,8%,?,16µM*,-11

# Screens from PubChem.
